# Measurements published in PubChem BioAssay AID1508625 (Wald Lab, School of Medicine, Case Western Reserve …, 2021).
# Experiment: enhancers of NK cell killing of ovarian tumor cells, primary screen, imaging, OVCAR3, primary NK cells, calcein-AM imaging (AID 1508625);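 note: compound given to NK cells 16 h before adding targets at 1.5 to 1 ratio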
# Details: OVCAR3 lysis by primary NK cells, at 5 µM; z-score: measured here: robust Z-score, single-point normalisation
Compound,z-score,"corrected activity, negative = more killing [%]"
COc1ccc(-c2ccc3c(N)c(C(=O)NCCc4ccc(Cl)cc4)sc3n2)cc1,-0.492,-1.65
O=C(O)CCn1ncc2ccccc21,-1.31,-4.13
CCC(CC)NC(=O)c1cccc(OC)c1OC,-0.0486,-0.109
COc1ccc(Cc2nc3c4c5c(sc4ncn3n2)C(C)(C)NC(C)(C)C5)cc1OC,-1.03,-2.36
c1ccc(-c2ccccc2OCCN2CCNCC2)cc1,1.05,1.89
CCOc1ccc(-n2c(SCC(=O)Nc3ccc(C)cc3)nc3c([nH]c4ccccc43)c2=O)cc1,-1.27,-5.11
Cc1c(C(=O)NC(C)C)oc2ccc(S(=O)(=O)N3CCOCC3)cc12,-0.849,-3.41
Cc1cc2c(cc1C)NC(c1coc3ccc(Cl)cc3c1=O)C1=C(CC(C)(C)CC1=O)N2 (stereo not drawn),-0.968,-2.17
Cc1cc(C)cc(-n2cnc3cc(C(=O)NC4CCCCC4C)ccc32)c1 (stereo not drawn),-0.771,-2.86
CCCCNCC(=O)Nc1ccc(Br)cc1,-1.88,-5.05
COc1ccc(S(=O)(=O)NCc2ccc(C(=O)N(C)Cc3ccco3)cc2)cc1,-1.89,-7.7
CC1(C)NN=C(N)SC1=O,-0.14,-0.451
CCN1CCN(C(=O)c2oc3ccc(S(=O)(=O)N4CCCCCC4)cc3c2C)CC1,-1.6,-6.41
CC(=O)Oc1ccc(C(=O)Nc2nc3ccc4ccccc4c3s2)cc1,-0.335,-1.08
O=C(c1ccccc1Br)N1N=C(c2ccccc2)CC1(O)C(F)(F)F (stereo not drawn),-1.24,-3.24
Cc1nc2ccccc2n1Cc1cccc2ccccc12,-2.01,-3.88
O=C(COc1ccccc1F)N1CCc2ccccc2C1,-1.68,-4.1
CCCCC1CC(CN2C(=O)NC(C)(C)C2=O)OC1=O (stereo not drawn),-0.811,-2.13
COC(=O)c1cc(NC(=O)C2(S(=O)(=O)c3ccc(C)cc3)CC2)cc(C(=O)OC)c1,-1.16,-4.1
COc1cc(C)c(NC(=O)c2ccccc2I)cc1C(C)C,-1.89,-3.4

Compound,z-score,"corrected activity, negative = more killing [%]"
CCn1cnc2sc(C(=O)Nc3cccc([N+](=O)[O-])c3)c(C)c2c1=O,-0.931,-2.56
O=C(NN=Cc1ccncc1)c1n[nH]c2c1CCC2,-0.783,-1.79
COC(=O)c1ccc(CN2CCN3CCCC3C2C2CCCCC2)cc1 (stereo not drawn),-1.21,-2.78
COC(=O)c1conc1-c1ccccc1OC,-1.35,-3.1
Cc1ccc2cccnc2c1[N+](=O)[O-],-0.744,-3.53
CCOc1ccc2nc(SCC(=O)Nc3ccccc3C(=O)O)sc2c1,-1.75,-4.64
FC(F)(F)c1cc(-c2cccs2)nc2nc(=S)[nH]n12,-0.791,-2.93
CSc1nnc2c(n1)OC(c1ccc(OCC(=O)O)cc1)Nc1ccccc1-2 (stereo not drawn),-0.915,-2.58
Cc1ccccc1OCC(=O)Nc1c[nH]c(=O)[nH]c1=O,-0.363,-0.837
COCCOC(=O)C1=C(C)N(C)C(=O)NC1c1ccccc1Cl (stereo not drawn),-1.32,-3.72
CCOC(=O)c1ccc(NC(=O)CCc2ccccc2)cc1,-1.15,-3.6
CC(=NNC(=S)Nc1cccc(C)c1)c1cccc(N)c1,-2.08,-5.28
Cc1ccc(-c2cc(C(F)(F)F)n3ncc(C(=O)N4CCC(C)CC4)c3n2)cc1,-1.79,-5.63
OCCNCCCOc1ccccc1F,-0.566,-1.78
COc1ccc(C(O)=C2C(=O)C(=O)N(CCN3CCNCC3)C2c2ccc(OC)cc2)cc1 (stereo not drawn),-1.87,-4.32
O=C(CCn1c(=S)[nH]c2ccccc2c1=O)NCCc1ccc(Cl)cc1,-0.633,-2.39
Cc1ccccc1CSC1=NCCN1C(=O)c1ccc(OC(C)C)cc1,-1.14,-4.64
CC(C)=NNC(=O)C(=O)Nc1cccc(Cl)c1,-1.56,-3.01
Brc1ccc(SCCc2nc3ccccc3o2)cc1,-1.56,-4.19
